# About 79,000 compounds went through this panel and 15% of them were active in at least one assay; those are over-represented in the sample as a whole. Activity calls are given as the source filed them. Rule as the data show it: active = growth inhibition above about 70%; inactive = the rest.
# Experiment: NCI Yeast Anticancer Drug Screen. Data for the sgs1 strain (AID 173);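 also: 0% = growth of vehicle-only control cultures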
# Conditions: S. cerevisiae sgs1 mutant, at 100.0 µM, active compounds read high
# Summary of the method: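 Each compound was added to cultures of the altered yeast strain. Growth was recorded, and inhibition was derived by comparison with vehicle controls.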
row,Compound,growth inhibition
1,O=CC=C(c1ccccc1)c1ccccc1,99% (active)
2,FC(F)(F)c1nc2nc(Cl)c(Cl)nc2n1CCCN1CCOCC1,47% (inactive)
3,N#CSc1ccc(S(N)(=O)=O)cc1,65% (inactive)
4,O=C(NC(Nc1ccc(F)c(Cl)c1)(C(F)(F)F)C(F)(F)F)C(C(F)(F)F)C(F)(F)F,96% (active)
5,O=C(/C=C\c1ccc(Cl)cc1Cl)c1cccs1,45% (inactive)
6,O=C(NCCCCNCCCNC(=O)c1cc(-c2ccccc2)nc2ccccc12)c1cc(-c2ccccc2)nc2ccccc12,93% (active)
7,NC(=NCc1ccccc1)N/N=C\c1ccnc2ccccc12,61% (inactive)
8,COc1cc(C2C3=C(COC3=O)Oc3cc4c(cc32)OCO4)ccc1O (centres undefined),59% (inactive)
9,C#CCCCc1ccccc1,89% (active)
10,CCc1ccc(NS(=O)(=O)c2ccccc2)c([N+](=O)[O-])c1,90% (active)
11,COc1ccc(C2c3cc4c(cc3OC(C)(O)C2C)OCO4)c(OC)c1 (centres undefined),98% (active)
12,COC(=O)c1ccc(CCC2=CC(=O)C(Br)=CC2=O)cc1,70% (active)
13,NNC(=O)CCc1ccc2ccc3ccccc3c2c1,52% (inactive)
14,Cn1c2ccccc2c(=O)c2cc(NC(=O)CCCCC(=O)Nc3ccc4c(c3)c(=O)c3ccccc3n4C)ccc21,49% (inactive)
15,CC(CC(C)(C)[N+](C)(C)C)[N+](C)(C)C (centres undefined),-1% (inactive)
16,CC1CCN(CCC(=O)c2ccc(Cl)cc2)CC1,66% (inactive)
17,CCCCCCCCCCCCCCC(C(=O)[O-])[n+]1ccccc1 (centres undefined),95% (active)

row,Compound,growth inhibition
1,CNC1C(OC2C(OC3C(O)C(O)C(N=C(N)N)C(O)C3N=C(N)N)OC(C)C2(O)CO)OC(CO)C(O)C1O (centres undefined),46% (inactive)
2,O=C(O)c1ccccc1-c1ccccc1C(=O)Nc1ccc2c(c1)Cc1ccccc1-2,94% (active)
3,O=[N+]([O-])c1cccc2nc3ccccc3c(NCCCN3CCOCC3)c12,98% (active)
4,C=CC(C)(O)CCC1C(=C)C(O)CC2C(C)(C)CCCC12C (centres undefined),72% (active)
5,CN1c2ccc(Cl)cc2C(=O)NC1c1ccc([N+](=O)[O-])s1 (centres undefined),96% (active)
6,[O-][n+]1c2ccc(O)cc2nc2ccc(Br)cc21,84% (active)
7,O=C1c2ccccc2-c2nc3ccccc3nc21,36% (inactive)
8,CCCCN1C(=O)N(c2ccc(OCC)cc2)C2N(CCCC)C1C(C)(C)C2(C)C (centres undefined),95% (active)
9,COc1cc2c(cc1[N+](=O)[O-])C(=O)C(Br)(Br)CCC2,97% (active)
10,O=C1OC(CCl)CN1/N=C/c1ccc([N+](=O)[O-])o1 (centres undefined),95% (active)
11,CN(C)CCOc1ccc2c(c1)C/C(=C/c1ncc([N+](=O)[O-])n1C)C2=O,81% (active)
12,CCCCCCCCCCCCCCCCCCN(C)CC(COP(=O)([O-])OCC[N+](C)(C)C)OC (centres undefined),99% (active)
13,CC(C)c1ccccc1NC(=O)/C(Cl)=C(\Cl)C(=O)O,96% (active)
14,O=[N+]([O-])C(=C(Sc1ccccc1)Sc1ccccc1)C(Cl)=C(Cl)Cl,78% (active)
15,C(=C\c1ccccc1)/COc1ccccc1C(N1CCOCC1)n1nc2ccccc2n1 (centres undefined),99% (active)
16,O=C1C(Nc2ccccc2)=C(Oc2ccccc2)C(=O)c2ccccc21,16% (inactive)
17,CCN(CC)CCN1C(=O)c2cccc3cc(OC)cc(c23)C1=O,42% (inactive)

# Experiment: NCI Yeast Anticancer Drug Screen. Data for the mlh1 rad18 strain (AID 175)
# Conditions: S. cerevisiae mlh1 rad18 strain growth inhibition; at 5.0 µM (retest, dose inferred, filed as 0.5); active compounds read high
# Summary of the method: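 Genetically defined yeast (DNA repair-deficient) exposed to compounds; growth inhibition determined relative to vehicle.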
row,Compound,growth inhibition
1,O=CC=C(c1ccccc1)c1ccccc1,16% (inactive)
2,FC(F)(F)c1nc2nc(Cl)c(Cl)nc2n1CCCN1CCOCC1,5% (inactive)
3,BrCC[P+](c1ccccc1)(c1ccccc1)c1ccccc1,5% (inactive)
4,N#CSc1ccc(S(N)(=O)=O)cc1,40% (inactive)
5,O=[N+]([O-])c1ccc2nc3ccccc3cc2c1,-71% (inactive)
6,O=C(NC(Nc1ccc(F)c(Cl)c1)(C(F)(F)F)C(F)(F)F)C(C(F)(F)F)C(F)(F)F,21% (inactive)
7,O=C(/C=C\c1ccc(Cl)cc1Cl)c1cccs1,27% (inactive)
8,NC(=NCc1ccccc1)N/N=C\c1ccnc2ccccc12,3% (inactive)
9,CCCCN(CCCC)CCSc1ccc(Cl)cc1,3% (inactive)
10,COc1cc(C2C3=C(COC3=O)Oc3cc4c(cc32)OCO4)ccc1O (centres undefined),45% (inactive)
11,C#CCCCc1ccccc1,15% (inactive)
12,CCc1ccc(NS(=O)(=O)c2ccccc2)c([N+](=O)[O-])c1,1% (inactive)
13,COC(=O)c1ccc(CCC2=CC(=O)C(Br)=CC2=O)cc1,27% (inactive)
14,NNC(=O)CCc1ccc2ccc3ccccc3c2c1,-10% (inactive)
15,Cn1c2ccccc2c(=O)c2cc(NC(=O)CCCCC(=O)Nc3ccc4c(c3)c(=O)c3ccccc3n4C)ccc21,9% (inactive)
16,CC(CC(C)(C)[N+](C)(C)C)[N+](C)(C)C (centres undefined),12% (inactive)
17,CC1CCN(CCC(=O)c2ccc(Cl)cc2)CC1,21% (inactive)
18,CCCCCCCCCCCCCCC(C(=O)[O-])[n+]1ccccc1 (centres undefined),-15% (inactive)

row,Compound,growth inhibition
1,CNC1C(OC2C(OC3C(O)C(O)C(N=C(N)N)C(O)C3N=C(N)N)OC(C)C2(O)CO)OC(CO)C(O)C1O (centres undefined),12% (inactive)
2,O=[N+]([O-])c1cccc2nc3ccccc3c(NCCCN3CCOCC3)c12,95% (active)
3,C=CC(C)(O)CCC1C(=C)C(O)CC2C(C)(C)CCCC12C (centres undefined),23% (inactive)
4,CN1c2ccc(Cl)cc2C(=O)NC1c1ccc([N+](=O)[O-])s1 (centres undefined),2% (inactive)
5,[O-][n+]1c2ccc(O)cc2nc2ccc(Br)cc21,50% (inactive)
6,O=C1c2ccccc2-c2nc3ccccc3nc21,84% (active)
7,CCCCN1C(=O)N(c2ccc(OCC)cc2)C2N(CCCC)C1C(C)(C)C2(C)C (centres undefined),13% (inactive)
8,CO[C@H]1C[C@](C)(O)Cc2cc3c(c(O)c21)C(=O)c1c(O)cc2c(c1C3=O)O[C@@H]1O[C@@]2(C)[C@H](O)[C@@H](N(C)C)[C@@H]1O,-19% (inactive)
9,COc1cc2c(cc1[N+](=O)[O-])C(=O)C(Br)(Br)CCC2,18% (inactive)
10,O=C1OC(CCl)CN1/N=C/c1ccc([N+](=O)[O-])o1 (centres undefined),66% (inactive)
11,CN(C)CCOc1ccc2c(c1)C/C(=C/c1ncc([N+](=O)[O-])n1C)C2=O,53% (inactive)
12,CCCCCCCCCCCCCCCCCCN(C)CC(COP(=O)([O-])OCC[N+](C)(C)C)OC (centres undefined),7% (inactive)
13,O=[N+]([O-])C(=C(Sc1ccccc1)Sc1ccccc1)C(Cl)=C(Cl)Cl,12% (inactive)
14,C(=C\c1ccccc1)/COc1ccccc1C(N1CCOCC1)n1nc2ccccc2n1 (centres undefined),16% (inactive)
15,O=C1C(Nc2ccccc2)=C(Oc2ccccc2)C(=O)c2ccccc21,-3% (inactive)
16,CCN(CC)CCN1C(=O)c2cccc3cc(OC)cc(c23)C1=O,12% (inactive)
17,CN(C)Cc1cc(N=Nc2ccc(Cl)cc2)cc(CN(C)C)c1O,4% (inactive)

# From PubChem BioAssay (NCI)
